From PubChem
rTrxR1 inhibitor: inhibitors of rat thioredoxin reductase 1; O89049; recombinant rTrxR1, NADPH fluorescence consumption, selenite substrate; Potency, µM (series often up to 114 µM), for inactives: top-dose activity change, negative = inhibition, actives largely listed as inhibitors; 1% of 390,000 active; AID 588453; further: on the % scale 0 is the no-effect control and ±100 the full control effect; nearly all actives have a fitted effect of over 65% in size
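Rat TrxR1 (90 nM in the dispensed reagent) was pre-reduced with 400 uM NADPH for 5 min at room temperature, then incubated with compound for 15 min. After 400 uM selenite was added, NADPH fluorescence (Ex 340/Em 450 nm) was followed for 8 min.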
TrxR1 substrate: is turned over as a substrate by rat TrxR1 | purified TrxR1 substrate turnover, NADPH consumption readout | Potency, µM (titrated, usually from 114 µM), for inactives: at the top dose activity change, negative = substrate turnover | 0.01% of 390,000 active; further: on the % scale 0 is the no-effect control and ±100 the full control effect; nearly all actives have a fitted effect of over 50% in size
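Rat TrxR1, dispensed at 90 nM, was prereduced with 400 uM NADPH (final) for 5 min at ~22 deg C, then incubated with compound 15 min before 400 uM selenite. A first-read NADPH fluorescence drop versus no-compound background flagged substrates.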
Nrf2 block: inhibitors of Nrf2 signaling. Potency, µM (doses to about 46 µM), for the others: at the top dose activity change, negative = inhibition, most hits filed as inhibitors. AID 504444. A549 ARE-Fluc reporter, luciferase luminescence, 18-24 h. 2.1% of 360,000 active; further: on the % scale 0 is the no-effect control and ±100 the full control effect; nearly all actives have a fitted effect of over 60% in size
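Cells were seeded and rested 2 h, then exposed to compounds for 18-24 h. CellTiter-Fluor was read first as a viability measure. BugLite was added 15 min before the final luminescent read of ARE-luciferase activity in A549 cells.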
A549 tox: A549 cytotoxicity, counter-screen for Nrf2 inhibitors; A549 ARE-Fluc cells, CellTiter-Fluor viability, 18-24 h; Potency, µM (titrated, usually from 46 µM), without a hit: top-dose activity change, negative = cytotoxicity, most hits filed as inhibitors; 0.16% of 390,000 active; further: on the % scale 0 is the no-effect control and ±100 the full control effect
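A549 ARE_Fluc cells in 5% FBS OPTI-MEM were exposed to compounds in concentration-response for 18-24 h at 37 deg C. Viability was read by CellTiter-Fluor fluorescence (Ex 405/Em 525) after 30 min, before the luciferase read.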
mIDH1 inhibitor: blocks human mutant IDH1 R132H enzyme; O75874; IDH1-R132H enzyme, NADPH consumption, diaphorase/resazurin fluorescence; AID 602179; Potency, µM (highest dose often 76.6 µM), for the others: top-dose activity change, negative = inhibition, actives largely listed as inhibitors; 0.093% of 390,000 active; further: on the % scale 0 is the no-effect control and ±100 the full control effect; nearly all actives have a fitted effect of over 65% in size
Target sequence (O75874 whole entry R132H, stated change not applied): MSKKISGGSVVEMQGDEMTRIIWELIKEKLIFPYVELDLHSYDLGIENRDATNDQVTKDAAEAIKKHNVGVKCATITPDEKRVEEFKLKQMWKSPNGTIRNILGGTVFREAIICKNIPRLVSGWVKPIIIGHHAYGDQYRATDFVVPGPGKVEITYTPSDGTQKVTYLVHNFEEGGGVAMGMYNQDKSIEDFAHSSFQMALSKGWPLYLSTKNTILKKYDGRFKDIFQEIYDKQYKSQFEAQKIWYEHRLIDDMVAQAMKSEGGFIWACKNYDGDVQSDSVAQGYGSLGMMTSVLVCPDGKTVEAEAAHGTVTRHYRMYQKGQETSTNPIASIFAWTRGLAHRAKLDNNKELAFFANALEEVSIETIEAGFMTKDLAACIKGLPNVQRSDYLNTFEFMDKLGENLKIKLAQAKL
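IDH1-R132H (0.5 ug/mL) preincubated 30 min with compound, then NADPH (0.016 mM) and alpha-KG (2 mM) added; 80 min at RT, pH 7.5. Remaining NADPH coupled via diaphorase/resazurin to fluorescence (540/590 nm); concentration-response curves normalized to no-enzyme control.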
Mito fusion act: blocks mitochondrial division or promotes mitochondrial fusion; S. cerevisiae fusion-defective mutant growth rescue, CellTiterGlo 48 h; Potency, µM (series often up to 46.1 µM), without a hit: top-dose growth rescue (activation), actives largely listed as activators; 0.23% of 320,000 active; AID 485298; further: % of control where 0% means no effect; nearly all actives have a fitted effect of over 45% in size
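Compounds are tested for their ability to restore growth of mitochondrial fusion-defective yeast strains at non-permissive 37C in YPEG medium over 48 hours. Viability is quantified by luciferase luminescence.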
* marks the source's active call; other numbers are inactive results; [ ] = dose if it differs, or a comment. Compounds with a hit are over-represented: about 3.1% of the library has one in this group of screens. The call rests on the fitted dose curve; in most records, active means well fitted curve in the direction sought with a large enough effect; inconclusive means small, poorly fitted or top-dose-only effect, or another doubt; inactive means no such curve, though single readings can be large; an effect the other way counts as inactive or inconclusive. Potency means the concentration at half of the fitted maximal effect.

For COCCCn1c(-c2ccc(S(=O)(=O)N3CCOCC3)cc2)csc1=Nc1ccccc1 the results were rTrxR1 inhibitor 4.2%, TrxR1 substrate -3.8%, Nrf2 block 16.4µM*, A549 tox 0.6%, mIDH1 inhibitor 0.0% and Mito fusion act -1.8%.
O=C(CBr)c1ccc(Oc2ccc(C(=O)C[n+]3ccccc3Cl)cc2)cc1 was read as rTrxR1 inhibitor -15.0% and TrxR1 substrate 5.1%.
Screening COc1ccccc1N1CCN(c2nc3c(S(=O)(=O)c4ccccc4)nnn3c3ccc(Cl)cc23)CC1 returned rTrxR1 inhibitor 14.9%, TrxR1 substrate 0.0%, Nrf2 block -2.6%, A549 tox 11.1% and mIDH1 inhibitor -15.5%.
CCCOc1ccccc1C1NC(=O)NC(C)=C1C(=O)OCc1ccccc1 (stereo not drawn) was read as rTrxR1 inhibitor 29.2%, TrxR1 substrate 3.5%[57.1 µM], Nrf2 block 10.3µM*, A549 tox inconclusive, mIDH1 inhibitor 9.4% and Mito fusion act 28.6%.
Screening c1ccc2c(c1)CCCN2 returned rTrxR1 inhibitor 11.8% and TrxR1 substrate 7.1%.
Screening O=C(C=Cc1ccco1)c1ccco1 returned rTrxR1 inhibitor 14.1µM*, TrxR1 substrate 12.7%[57.1 µM], Nrf2 block 2.5%, A549 tox -2.9% and mIDH1 inhibitor 0.0%.
`FC(F)Sc1ccc(-n2cc(-c3ccccc3)[n+]3c2CCC3)cc1` gave rTrxR1 inhibitor -6.5%, TrxR1 substrate -8.6%, Nrf2 block inconclusive, A549 tox -7.5%, mIDH1 inhibitor -5.1% and Mito fusion act -18.5%.
Screening Cc1ccc(-c2csc(NC(=O)c3ccc(-c4ccccc4)cc3)n2)o1 returned rTrxR1 inhibitor inconclusive, TrxR1 substrate 2.7%, Nrf2 block 2.91µM*, A549 tox -12.6%, mIDH1 inhibitor 2.4% and Mito fusion act 6.1%.
For CC(C)Sc1ncc(Cl)c(C(=O)Nc2nnc(C(C)C)s2)n1 the results were rTrxR1 inhibitor 15.1%, TrxR1 substrate -1.9%, Nrf2 block -6.7%, A549 tox -2.8% and mIDH1 inhibitor -13.3%.
For Cc1ccc(OCCNC(=O)/C=C/c2ccco2)cc1C the results were rTrxR1 inhibitor 11.2µM*, TrxR1 substrate 3.8%, Nrf2 block -22.3%, A549 tox -1.5%, mIDH1 inhibitor 11.4% and Mito fusion act -3.3%.
For COc1ccc2cc3cc(C(=O)NCCN4CCN(c5ccccc5F)CC4)oc3nc2c1 the results were rTrxR1 inhibitor -105.7%, TrxR1 substrate 361.3%, Nrf2 block 18.4µM*, A549 tox inconclusive, mIDH1 inhibitor 6.6% and Mito fusion act 3.2%.
Screening Cc1nc(NCc2ccccn2)c2c3c(sc2n1)CCCC3 returned rTrxR1 inhibitor -4.7%[57.1 µM], TrxR1 substrate -2.1%[57.1 µM], Nrf2 block -9.4%, A549 tox 2.7%, mIDH1 inhibitor -12.4% and Mito fusion act 20µM*.
For O=C(COC(=O)c1ccc([N+](=O)[O-])o1)NC1CCS(=O)(=O)C1 (stereo not drawn) the results were rTrxR1 inhibitor 3.55µM*, TrxR1 substrate -7.2%, Nrf2 block 18.7%, A549 tox 1.4%, mIDH1 inhibitor 4.1% and Mito fusion act 0.9%.
For CCOC(=O)C1=C(COC(=O)/C=C/c2ccccc2)NC(=O)NC1C (stereo not drawn) the results were rTrxR1 inhibitor 17.2%, TrxR1 substrate -1.2%, Nrf2 block 2.3%, A549 tox 2.2%, mIDH1 inhibitor -1.8% and Mito fusion act 7.0%.
Screening COc1ccc2c(c1)CCC2=O returned rTrxR1 inhibitor 1.7% and TrxR1 substrate -1.0%.
